# Experimental data published in PubChem BioAssay.
# Activity calls are given as the source filed them. No rule for the calls is given here.
# Biological target: Pantothenate synthetase (Mycobacterium tuberculosis (strain ATCC 25618 / H37Rv)) (UniProt P9WIL5)
# Assay: Recombinant Mtb pantothenate synthetase (PanC) inhibitors, coupled enzyme, confirmatory (AID 375);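 also: 0% = full reaction with vehicle and 100% = no enzyme background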
# Details: coupled enzyme assay; at 10 µM, hits give high values
# Sequence of Pantothenate synthetase (Mycobacterium tuberculosis (strain ATCC 25618 / H37Rv)) (P9WIL5 whole entry, looked up): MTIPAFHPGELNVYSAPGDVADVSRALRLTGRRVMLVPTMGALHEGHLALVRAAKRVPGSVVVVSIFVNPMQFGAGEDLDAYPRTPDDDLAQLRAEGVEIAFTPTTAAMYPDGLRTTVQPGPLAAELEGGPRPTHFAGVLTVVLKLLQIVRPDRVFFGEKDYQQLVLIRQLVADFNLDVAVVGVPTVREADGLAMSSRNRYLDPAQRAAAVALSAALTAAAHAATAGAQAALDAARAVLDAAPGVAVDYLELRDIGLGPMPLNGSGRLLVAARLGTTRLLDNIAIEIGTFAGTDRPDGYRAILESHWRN
row,Structure (SMILES),inhibition
1,c1ccc(CSCc2cn3ccsc3n2)cc1,0% (inactive)
2,COc1cc2c(cc1OC)C(c1ccccc1O)N(C1CC(=O)N(c3ccccc3)C1=O)CC2 (centres undefined),0% (inactive)
3,O=c1[nH]c(Nc2ccccc2)cc2ccccc12,0% (inactive)
4,Cn1c(/C(C#N)=C/Nc2ccccn2)nc2ccccc21,0% (inactive)
